Screening results: PubChem BioAssay, several laboratories
The list is not random: actives were taken first. Their share in the collection is about 3.4%.
HSF1 inhib – HSF1 inhibition | hit rate 0.77% among 300,000 | AID 2098 | NIH3T3-HGL HSE-luciferase, MG132-induced, luminescence 8 h; hits give low values | activity change, negative = inhibition, % at 7.5 µM (by protocol);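 active = more than half of replicate wells show activity change below -50%, luminescence cut by over half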;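 note: luciferase reports HSF-1 transcriptional activity via heat shock element; 0% = median of DMSO wells and -100% = zero luminescence signal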
AI-2 QS mod – Vibrio harveyi AI-2 quorum sensing modulation. Vibrio harveyi JMH597 AI-2 luminescence/OD600 ratio, 9 h; hits give low values; strain lacks LuxN and CqsS sensors; 0 = neutral-control median. activity change, % at 7.5 µM. hit rate 0.4% among 300,000. AID 2094; in the data active = activity change below about -75%, passing the limit was not always enough;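 note: luminescence divided by OD600 gain over 9 h not by final OD600 alone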
PG9 binder – binds the HIV-1 gp120 antibody PG9. TR-FRET gp120-PG9 antibody binding. inhibition, % at 6.7 µM. hit rate 0.43% among 360,000; in the data active = inhibition above about 8.5%
SMARCA2 activ – activators of SMARCA2 function | hit rate 1% among 370,000 | MG213 cells, MMTV-luciferase reporter, dexamethasone, overnight | activation, % at 9.1 µM; in the data active = activation above about 7.8%;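 note: 0% = vehicle wells and 100% = reference activator wells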
GAA850 FXN act – increases GAA850 frataxin promoter reporter activity; HEK293 lucGAA850 FXN promoter luciferase reporter, 24 h; percent of 10 µM SAHA response; activation, % at 6 µM; hit rate 0.56% among 360,000;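 active = activation above the average of all compounds screened plus 3 SD, cutoff fixed separately per campaign, cut at about 7.5% in these data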;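 note: 0% = DMSO wells and 100% = 10 µM SAHA wells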
HSP90 refold inh – inhibitors of HSP90 luciferase refolding in rabbit reticulocyte lysate | inhibition, % at 5.6 µM | luciferase refolding luminescence, 3 h | AID 1789 | hit rate 0.91% among 290,000;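 active = inhibition above the screen-wide mean plus 3 SD, computed separately per campaign, cut at about 16% in these data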;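 note: 0% = DMSO wells and 100% = 60 µM geldanamycin wells; inhibitors lower the luminescence because luciferase stays unfolded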
GAA30 FXN cntr – counter-screen for GAA850 frataxin promoter activators: GAA30 promoter activation; shares compounds with GAA850 FXN act; activation, % at 6 µM; HEK293 lucGAA30 FXN promoter luciferase, 24 h; DMSO = 0%, 5 µM ipriflavone = 100%; hit rate 66% among 1,900;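 active = mean activation above the mean of solvent-only control wells plus 3 SD, cut at about 22% in these data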;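 note: counterscreen of GAA850 promoter hits where activity marks nonselective or luminescence artifacts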
GAA850 confirm – confirmation of GAA850 frataxin (FXN) promoter activators; activation, % at 6 µM; HEK293 lucGAA850 FXN promoter luciferase reporter, 24 h; 100% = activation by SAHA; AID 588351; hit rate 86% among 1,900; shares compounds with GAA850 FXN act;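 active = mean activation above a set limit taken from the primary screen, cut at about 8% in these data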;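 note: 0% = DMSO wells and 100% = 10 µM SAHA wells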
PG9 binder conf – PG9 antibody binding, confirmed; TR-FRET PG9 antibody binding, biochemical; inhibition, % at 6.7 µM; shares compounds with PG9 binder; hit rate 90% among 1,500; in the data active = inhibition above about 9%
PGV04 Ab binding – counter-screen for PG9 binders: binding control antibody PGV04; shares compounds with PG9 binder; TR-FRET PGV04 antibody-gp120 binding, biochemical; inhibition, % at 6.7 µM; hit rate 95% among 1,500; AID 651604; in the data active = inhibition above about 9.5%
* marks the source's active call; other numbers are inactive results; / = no result given.

SMILES | HSF1 inhib | AI-2 QS mod | PG9 binder | SMARCA2 activ | GAA850 FXN act | HSP90 refold inh | GAA30 FXN cntr | GAA850 confirm | others
CN1CCN(c2ccc(NC(=O)c3cc4ccccc4o3)cc2)CC1 | 13 | 13 | -1 | 7 | 7.7* | -1 | 138* | 39*
Cc1cccc2cc(/C=N/Nc3ccc(C(=O)O)cc3)c(Cl)nc12 | 1 | 11 | 0 | 6 | 12* | 7 | 128* | 49*
CC1=NNC(=O)C1CCC(=O)N/N=C/C(Br)=C/c1ccccc1 (stereo not drawn) | 67 | 17 | -4 | -4 | 12* | -3 | 24* | 5
COC(=O)[C@@]1(C)[C@H]2C(=O)N(Cc3ccccc3)C(=O)[C@H]2[C@H]2CN=C(SCc3ccc(Cl)cc3)N21 | / | / | -2 | -7 | 15* | / | 30* | 11*
CCCc1nc2ccc(C(=O)OC)cn2c1Cc1ccccc1OC | / | / | 1 | -4 | / | / | / | /
COC(=O)[C@H](CC(C)C)N(Cc1cn(Cc2ccc(C)cc2)nn1)S(=O)(=O)c1ccc(F)cc1Br | / | / | / | -5 | / | / | / | /
Cc1cc(-c2ccc(Cl)cc2)c(C#N)c(N)n1 | -2 | 12 | 55* | 2 | 8.2* | 0 | 16 | 15* | PG9 binder conf=64*;PGV04 Ab binding=80*
Cc1cc(NS(=O)(=O)c2ccc(NC(=O)CSc3nnc(-c4ccncc4)n3Cc3ccco3)cc2)nc(C)n1 | / | / | / | -5 | / | / | / | /
COc1ccc(S[C@]2(C(=O)N3CCCC3)CC(=O)N(S(=O)(=O)c3ccc(F)cc3)[C@@H]2c2ccc(OC)cc2)cc1 | / | / | / | -4 | / | / | / | /
c1ccc(Oc2nc(-c3ccccn3)nc3ccccc23)cc1 | -3 | 6 | 0 | 4 | 3 | 5 | / | /
COC(=O)C1=C(C)N(C)C(=NCc2ccc3c(c2)OCO3)NC1c1ccc(Cl)cc1 (stereo not drawn) | / | / | -1 | -6 | / | / | / | /
O=C(N/N=C/c1ccccn1)c1cc([N+](=O)[O-])cc([N+](=O)[O-])c1 | -24 | -36 | -2 | 2 | 14* | 1 | -82 | -17
c1ccc(C2=NCCCO2)cc1 | / | / | -2 | 3 | 1 | / | / | /
CC(C)Cn1cnc2c(SCc3ccccc3F)nc(N)nc21 | / | / | 1 | 7 | 8.9* | / | 95* | 35*
CCc1cccc(NC(=S)N(CCN(C)C)C(C)c2ccncc2)c1 (stereo not drawn) | -4 | 5 | -2 | -2 | 0 | 2 | / | /
COc1cc2ccccc2cc1C(=O)Nc1ccccc1Cl | 66 | 21 | 0 | 5 | 8.2* | -4 | 121* | 39*
Oc1ccc(Nc2ncnc3c2oc2ccccc23)cc1 | 14 | 34 | -1 | 3 | 12* | -2 | 143* | 40*
CCCCCc1cccc2[nH]cc(-c3ccccc3)c12 | / | / | / | -1 | / | / | / | /
CCC(C)(C)n1nnnc1C(c1ccccc1)N1CCN(C2CCCC2)CC1 (stereo not drawn) | -2 | 20 | -1 | 3 | -2 | -5 | / | /
CCOC(=O)CSc1nc2ccccc2c(=O)n1C | 2 | 60 | 2 | -3 | 1 | 2 | / | /
O=C1C(=O)N(Cc2cccnc2)C(c2cccc([N+](=O)[O-])c2)/C1=C(\O)c1ccc2c(c1)OCCO2 (stereo not drawn) | 6 | 17 | 0 | -3 | -1 | -4 | / | /
COC(=O)[C@]1(C)N[C@H](CN(C)C(=O)Nc2ccc(Cl)cc2)[C@@H]2C(=O)N(Cc3ccccc3)C(=O)[C@@H]21 | / | / | 0 | 3 | 18* | / | 24* | 13*
CCOC(=O)N1CCN(C(=O)c2ccc(CS(=O)(=O)c3ccc(OC)cc3)o2)CC1 | -3 | 38 | -1 | -1 | 14* | -2 | 20 | 7
CC1CCN(S(=O)(=O)c2ccc3c(c2)C(=NO)c2cc(S(=O)(=O)N4CCC(C)CC4)ccc2-3)CC1 | / | / | 0 | 0 | 11* | 0 | -71 | 30*
